Results reported in PubChem BioAssay (Tox21).
Results filed as inconclusive are left out. Where a call stands in place of a potency, no number is given. Calls of active or inactive are those of the source. Calls come from the whole dose curve; as a rule, active = well fitted inhibition curve with a large enough effect in the repeat runs; inconclusive = weak or mixed curves; inactive = no such curve, though single readings can be large or run the other way.

Assay: qHTS assay to identify small molecule antagonists of the estrogen related receptor (ERR) signaling pathway (AID 1224819; note: nearly all actives have a fitted effect of over 50% in size)
Conditions: ERR reporter cell line, luciferase inhibition; series mostly up to 46.1 µM
Source text: National Center for Advancing Translational Sciences [NCATS]
NIH Chemical Genomics Center [NCGC]
U.S. Environmental Protection Agency [EPA]
National Institutes of Environmental Health Sciences [NIEHS]
National Toxicology Program [NTP]
U.S. Food and Drug Administration [FDA]
Estrogen related receptors (ERRs), the first orphan nuclear receptors discovered, play an important role in the control of cellular energy metabolism. ERRs are required for high-energy production in response to the environmental challenges. ERR-alpha was also identified as an adverse marker for breast cancer progression; ERR-alpha-positive tumors have a poor prognosis. To screen and to identify environmental compounds that perturb the ERR signaling pathways could provide valuable information for potential therapeutic or preventive measures in the treatment of metabolic disease. For identifying ERR antagonists, ERR cell line (provided by NTP) has been used to screen LOPAC library.
Tox21 Assay Protocol Summary:
The ERR cells were dispensed at 2,000 cells/5 ul/well in 1536-well white plates using a Multidrop dispenser. After the assay plates were incubated at a 37 C/5% CO2 incubator for 6 hours, 23 nL of compounds dissolved in DMSO, positive and negative controls or DMSO only was transferred to the assay plate by a pin tool. The plates were incubated at 37 C for 18 hours. 4 ul/well of One-Glo reagent was added into the assay plates using a Flying Reagent Dispenser. After 30 min incubation at room temperature, the luminescence intensity in the plates was measured using a ViewLux plate reader.
Potency is the fitted concentration of half-maximal effect.

SMILES	Potency
CCCn1c(=O)c2[nH]c(C3CCCC3)nc2n(CCC)c1=O	inactive
Nc1nc(N)c2nc(CNc3ccc(C(=O)NC(CCC(=O)O)C(=O)O)cc3)cnc2n1 (stereo not given)	0.0438 µM (active)
Nc1ccc2c3c(cccc13)C(=O)NC2=O	inactive
O=C(O)C1CCCNC1 (stereo not given)	inactive
CCCCCCCC/C=C\CCCCCCCC(=O)NCCO	inactive
Oc1cc2c(cc1O)C(c1ccccc1)CNCC2 (stereo not given)	inactive
CC(=O)SCC[N+](C)(C)C	inactive
N[C@@H](CC(=O)O)C(=O)O	inactive
O=C1c2c(O)cc(O)cc2OC(c2ccc(O)c(O)c2)C1O (stereo not given)	inactive
CCCn1c(=O)c2c(ncn2C)n(CCC)c1=O	inactive
CC1(C)CCC(NC(=O)[C@@H](N)CCC(=O)O)CC1	inactive
N[C@@H](Cc1cnc[nH]1)C(=O)O	inactive
COc1cc(/C=C(\C#N)C(=O)c2ccc(O)c(O)c2)cc(I)c1O	inactive
O=c1cc(O)cc(/C=C/c2ccc(O)c(O)c2)o1	inactive
CC(C)(C)c1ccc(S(=O)(=O)/C=C/C#N)cc1	inactive
COc1ccc(NC(=O)/C=C/c2ccc(Cl)cc2)cc1	inactive
NC(=O)C1=CN(C2OC(COP(=O)(O)OP(=O)(O)OC[C@H]3O[C@@H](n4cnc5c(N)ncnc54)[C@H](OP(=O)(O)O)C3O)C(O)C2O)C=CC1 (stereo not given in full)	inactive
CC(=O)NC[C@H]1CN(c2ccc(N3CCOCC3)c(F)c2)C(=O)O1	inactive
O=C1NC(=O)/C(=C/c2ccc3c(c2)OC(F)(F)O3)S1	inactive
Nc1nc2[nH]c(=O)cnc2c(=O)[nH]1	inactive

SMILES	Potency
O=C(O)C1=CCCN(CCON=C(c2ccccc2)c2ccccc2)C1	inactive
NC(=O)c1cccc(N)c1	inactive
N#Cc1cc([N+](=O)[O-])c2sc(C(N)=O)[n+]([O-])c2c1	inactive
COc1cc(NS(C)(=O)=O)ccc1Nc1c2ccccc2nc2ccccc12	0.779 µM (active)
Cc1nc2n(c(=O)c1CCN1CCC(c3noc4cc(F)ccc34)CC1)CCCC2O (stereo not given)	inactive
Cc1cccc(-c2[nH]ncc2-c2ccc3ncccc3n2)n1	1.23 µM (active)
C=CCN1CCc2cc(O)c(O)cc2C(c2ccccc2)C1 (stereo not given)	inactive
Cc1cn([C@H]2CC(N=[N+]=[N-])[C@@H](CO)O2)c(=O)[nH]c1=O (stereo not given in full)	inactive
COc1ccc2c(c1)c(CC(=O)O)c(C)n2C(=O)c1ccccc1	inactive
CN1CCN(c2nc3cc(C(F)(F)F)ccc3n3cccc23)CC1	inactive
CCCCCCCCc1ccc(-c2ccc(C(=O)O)cc2)cc1	inactive
N[C@@H](CS(=O)O)C(=O)O	inactive
NCC(O)C1CCCCCCC1 (stereo not given)	inactive
CN(C)c1ccc(/C=C2\C(=O)Nc3ccccc32)cc1	inactive
O=C1c2ccccc2-c2n[nH]c3cccc1c23	26.6 µM (active)
CN[C@H](CC(=O)O)C(=O)O	inactive
NCCCCN	inactive
C[C@@H](c1ncncc1F)[C@](O)(Cn1cncn1)c1ccc(F)cc1F	inactive
C[N+](C)(C)CCOP(=O)(O)OP(=O)([O-])OC[C@H]1O[C@@H](n2ccc(N)nc2=O)[C@H](O)C1O (stereo not given in full)	inactive
O=C(O)CCc1ccc(NCc2cccc(Oc3ccccc3)c2)cc1	inactive
